Assay results as given in PubChem BioAssay AID686978 (National Center for Advancing Translational Sciences (NCATS), 2013).
Where “and” joins values, the source holds several entries; their conditions need not be identical. Identical values can stand only once. Out of some 420,000 compounds screened, about 64,000 (15%) were called active. About 27% were inconclusive and are not listed. Calls follow the shape of the dose curve; as a rule, active = well fitted inhibition curve with a large enough effect; inconclusive = small, poorly fitted or top-dose-only effect; inactive = flat fitted curve, though single readings scatter. A selection follows. Entries that show only a call come without a potency.

test: qHTS for Inhibitors of human tyrosyl-DNA phosphodiesterase 1 (TDP1): qHTS in cells in absence of CPT; settings: DT40 Tdp1-/- hTDP1 cells, no CPT, ATP luminescence, 48 h; activity change, negative = growth inhibition: at 46.2 µM (top of the series); also: nearly all actives have a fitted effect of over 55% in size
Method in brief: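 Seeded 400 DT40-hTDP1 cells/well (vehicle DMSO, no 20 nM CPT); pinned compounds; ≥48 hr at 37 °C; CellTiter-Glo luminescence as viability measure.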
Potency is read from the fitted curve at half-maximal effect.

Row | SMILES | Potency
1 | CCOC(=O)N1CCN(C(=O)C2CCN(Cc3ccc(OC)cc3OC)CC2)CC1 | inactive
2 | COc1cccc(CN2CCNC(=O)C2CC(=O)N(C)CCc2ccccn2)c1 (centres undefined) | inactive
3 | O=C(Nc1cc2c3c(c1)CC(=O)N3CCC2)c1ccccc1F | inactive
4 | COCc1cc(C)nc2sc3c(=O)n(-c4cccc5ccccc45)nnc3c12 | inactive
5 | O=c1cc(-c2ccccc2)n2c(SCc3ccccc3)nnc2[nH]1 | inactive
6 | O=C(O)C1C2C=CC(O2)C1C(=O)NCCc1cccc(Cl)c1 (centres undefined) | inactive
7 | CC(=O)Nc1ccc(NS(=O)(=O)c2ccc3c(c2)NC(=O)CC(=O)N3)cc1 | inactive
8 | COc1ccc(Br)cc1CNC(=O)c1cc(=O)[nH]c2ccc(S(=O)(=O)N3CCCC3)cc12 | inactive
9 | Cc1ccccc1OCCOc1ccc([N+](=O)[O-])cc1/C=N/n1cnnc1 | 1.46 µM (active)
10 | Fc1ccc(CSc2nc(NCc3ccccc3)c3ccccc3n2)cc1 | 16.4 µM (active)
11 | CC1CN(C(=O)CN2C(=O)NC(C)(c3ccccc3)C2=O)CC(C)O1 (centres undefined) | inactive
12 | CC(OC(=O)c1c(F)cccc1F)C(=O)NCCC1=CCCCC1 (centres undefined) | inactive
13 | CCOC(=O)c1cnc(SCC(=O)NCc2ccco2)nc1N | inactive
14 | CCn1c(Cc2ccccc2)nnc1SCC(=O)Nc1ccccc1 | inactive
15 | CC1Cc2ccccc2N1S(=O)(=O)c1c(N)n(C)c(=O)n(C)c1=O (centres undefined) | inactive
16 | CCOC(=O)c1c(C)[nH]c(CCC(=O)NCCCN2CCN(c3cccc(Cl)c3)CC2)c1C | 16.4 µM (active)
17 | O=C(NCCN1CCOCC1)c1c(F)c(F)c(F)c(F)c1F | inactive
18 | CCc1ccc2oc(-c3ccc(C)c(NC(=O)/C=C/c4ccco4)c3)nc2c1 | 18.4 µM (active)
19 | O=C(O)C(NS(=O)(=O)c1cccc2nsnc12)c1ccccc1 (centres undefined) | inactive
20 | C=CCn1c(CNS(=O)(=O)c2ccc(Br)cc2)nnc1SC | inactive
21 | CN(Cc1ccccc1)S(=O)(=O)c1nnc(NC(=O)c2ccccc2F)s1 | inactive
22 | COc1ccc(-c2cnc(SCCNC(=O)c3ccc4c(c3)OCO4)[nH]2)cc1 | inactive

Row | SMILES | Potency
23 | O=C(c1ccco1)N1CCC[C@@]2(CCN(Cc3nccs3)C2)C1 | inactive
24 | CC(=O)N1C(=O)C2(Nc3ccccc3N2)c2ccccc21 | inactive
25 | COc1cccc(OCC(=O)NNC(=O)c2cnccn2)c1 | inactive
26 | COCCNc1ncnc2c1ncn2[C@H]1CN(Cc2ccc(OC)cc2)C[C@@H](CO)O1 | inactive
27 | COc1ccc(Cl)cc1C=CC=NNC(=O)c1ccncc1 | inactive
28 | O=C(CN1CCN(c2ccccn2)CC1)NC1CCCCC1 | inactive
29 | COc1cc2ccccc2cc1C(=O)N1CCOCC1 | inactive
30 | Cc1cc(N2C(=O)C(=O)/C(=C(/O)c3ccc(Cl)cc3)C2c2cccc(Br)c2)no1 (centres undefined) | inactive
31 | CCCc1nc(-c2ccccc2O)n(-c2ccccc2)n1 | inactive
32 | COC(=O)c1ccc(CN2CCCC(C(=O)Nc3cccc(-n4cnnn4)c3)C2)cc1 (centres undefined) | 16.4 µM (active)
33 | COCCN1C=C2C(=O)C(C)(OC(=O)C3CCCC3)C(=O)C=C2C=C1c1ccsc1 (centres undefined) | inactive
34 | Cc1ccc(Nc2nc3ccccc3nc2-n2nc(C)cc2C)c(Cl)c1 | inactive
35 | CCc1ccccc1NC(=O)c1cc(-c2ccc3c(c2)OCO3)on1 | inactive
36 | CC(C)C(NC(=O)c1c(F)cccc1F)C(=O)NCc1ccncc1 (centres undefined) | inactive
37 | S=C(Nc1ccc(Br)cc1)NC1CCN(Cc2ccccc2)CC1 | 23.1 µM (active)
38 | Cc1c(C(=O)N2CCCC2)c(S(=O)(=O)NCC(C)c2ccccc2)c(C)n1C (centres undefined) | inactive
39 | O=C(O)COCC(=O)NCc1csc2ccc(Cl)cc12 | inactive
40 | CC(c1ccccn1)N(CCN(C)C)C(=S)Nc1ccccc1F (centres undefined) | inactive
41 | COc1ccc(OC)c(CN2CCN(C(=O)CNC(=O)c3cc(C)cc(C)c3)CC2)c1 | inactive
42 | c1ccc2c(c1)CCc1snnc1-2 | inactive
43 | CNc1ccc(-c2nc(-c3ccccc3C)no2)cc1[N+](=O)[O-] | inactive
44 | CCNC(=O)COC(=O)CCNC(=O)c1cccc(C)c1 | inactive

Row | SMILES | Potency
45 | COc1cc(=O)n2c(c1C(=O)NC(C)c1ccco1)CCN(Cc1cc(C)cc(C)c1)CC2 (centres undefined) | inactive
46 | O=C(CN1CCOc2ccccc21)N1CCC(Cc2ccccc2)CC1 | 11.6 µM (active)
47 | CCOC(=O)c1cc2cc(C)ccc2[nH]1 | inactive
48 | CSc1nnc(NC(=O)c2nc(S(=O)(=O)Cc3ccc(C)cc3)ncc2Cl)s1 | 4.11 µM (active)
49 | Cc1ccsc1C(=O)OCC(=O)Nc1cccc(F)c1 | inactive
50 | CC(C)(C)c1ccc(/C=C/C(=O)NCCCn2ccnc2)cc1 | 16.4 µM (active)
51 | CC(C)(C)OC(=O)N1CCC(C(=O)Nc2cccc(C(=O)NCCc3ccccc3)c2)CC1 | 14.6 µM (active)
52 | CC(C)NC(=O)N1CC[C@@]2(CCCN(C(=O)c3ccco3)C2)C1 | inactive
53 | COc1ccccc1OCCn1c(SCC(N)=O)nc2ccccc21 | inactive
54 | CCOc1ccc(OCCSc2nc3ccccc3n2CC(=O)O)cc1 | inactive
55 | CCOC(=O)c1cc2cc3ccccc3cc2oc1=O | inactive
56 | Cc1ccccc1CSCC(=O)NC(=O)NC(C)(C)C | inactive
57 | COc1cccc2[nH]c(C(=O)NCCc3ccccc3)cc12 | inactive
58 | Cc1nnc(CN(C)Cc2cn[nH]c2-c2ccc(-c3ccccc3)cc2)o1 | inactive
59 | CN(C)C=NC(=O)c1cccn1-c1ncc(C(F)(F)F)cc1Cl | inactive
60 | O=C(OCC(=O)N1CCOCC1)c1ccc(N2CCOCC2)c([N+](=O)[O-])c1 | inactive
61 | COCCCNC(NC(=O)c1ccc(OC)cc1)C(Cl)(Cl)Cl (centres undefined) | inactive
62 | COC(=O)Nc1ccc(S(=O)(=O)Nc2cc(OC)nc(OC)n2)cc1 | inactive
63 | COc1cc(C(=S)N2CCOCC2)ccc1O | inactive
64 | CC1(C)OC(=O)C(=CSc2ccc(C(C)(C)C)cc2)C(=O)O1 | inactive
65 | COc1ccc(C(=O)NC2CC2)cc1OC1CCN(C/C=C/c2ccccc2)CC1 | 23.1 µM (active)
66 | CCCc1[nH]nc2c1C(C1CC=CCC1)C(C#N)=C(N)O2 (centres undefined) | 13 µM (active)

Row | SMILES | Potency
67 | Cc1nnsc1S(=O)(=O)Cc1ccccc1Cl | inactive
68 | COc1ccc(-c2c(C)c3ccc(O)c(CN4CCN(C)CC4)c3oc2=O)cc1OC | inactive
69 | Cc1cccc(C(=O)OCC(=O)Nc2sccc2C(N)=O)c1C | inactive
70 | O=C(CCNC(=O)c1ccc(Br)cc1)NCC(c1ccco1)N1CCCCC1 (centres undefined) | inactive
71 | COc1ccccc1NC(=O)C1=C(C)NC(=O)NC1c1ccc(C)s1 (centres undefined) | inactive
72 | COCCn1c(=O)c(-c2cc(F)cc(F)c2)nc2cncnc21 | inactive
73 | COc1ccccc1NC(=O)C1=C(C)Nc2nc(SCC(=O)c3ccc(C)cc3)nn2C1c1ccccc1C (centres undefined) | inactive
74 | CCN(CC)CCCN=Cc1c(O)n(-c2ccc(C)cc2)c(=O)c2ccccc12 | inactive
75 | O=C(Nc1nnc(S(=O)(=O)N2CCCCCC2)s1)c1cccc(Br)c1 | 4.61 µM (active) and 20.6 µM (active)
76 | CNC[C@@H]1Oc2c(NS(C)(=O)=O)cccc2C(=O)N([C@@H](C)CO)C[C@H]1C | inactive
77 | CCOC(=O)c1c(NC(=O)COc2cc(C)ccc2C(C)C)sc(C)c1C | inactive
78 | CC(C)C[C@H]1CNC(=O)C(=O)N1C[C@@H]1CCCN1C[C@H](Cc1ccccc1)N1C[C@H](CC(C)C)N(CC2CCCCCC2)C(=O)C1=O | inactive
79 | CC(C)=CCCC1(C)C=Cc2c(ccc3c2[nH]c2cc(O)c(C)cc23)O1 (centres undefined) | 16.4 µM (active)
80 | O=C(COC(=O)c1cc(-c2cccs2)nn1-c1ccccc1)Nc1cc([N+](=O)[O-])ccc1Cl | inactive
81 | Cc1ccc(N(Cc2cc3ccccc3[nH]c2=O)C(=O)c2cccs2)cc1 | 14.6 µM (active)
82 | Cc1nc(SCC(=O)Nc2ccc(C(=O)O)cc2)n[nH]1 | inactive
83 | COc1ccc(C(=O)c2c(C)oc3cc([N+](=O)[O-])c(O)c([N+](=O)[O-])c23)cc1 | inactive
84 | Cc1cc(NC(=O)c2ccc(-c3ccc(Cl)cc3)o2)cc(-c2nc3ncccc3o2)c1O | inactive
85 | COc1ccccc1NC(=O)COC(=O)c1ccccc1SCC(=O)N1CCCC1 | inactive
86 | N#Cc1ccsc1NC(=O)CN1CCCCC1 | inactive
87 | COc1ccc(C(=O)Nc2ccc3c(c2)OCO3)cc1OC | inactive
88 | O=C(COC(=O)CNS(=O)(=O)c1ccc(F)c(F)c1F)NC1CCCC1 | inactive

Row | SMILES | Potency
89 | CC(=NCC1CCCO1)c1c(O)[nH]c(=O)[nH]c1=O (centres undefined) | inactive
90 | COc1ccc(OC)c2[nH]c(=O)c(CCNC(=O)C(=O)c3c[nH]c4ccccc34)cc12 | 7.31 µM (active)
91 | O=C(Nc1cccc(C(=O)O)c1)/C(=C\c1ccccc1)NC(=O)c1ccc(Br)o1 | inactive
92 | Cc1ccc(C)n1-c1ccncc1 | inactive
93 | CCN(CC(=O)NC1CCS(=O)(=O)C1)c1nc(-c2cccnc2)nc2ccccc12 (centres undefined) | inactive
94 | COc1ccccc1N1CCN(/N=C/c2ccc(O)cc2O)CC1 | inactive
95 | COC(=O)c1ccc(N2CCOCC2)c(NC(=O)c2ccc(Br)o2)c1 | inactive
96 | O=C(CCCOc1ccc(Cl)cc1Cl)NNC(=O)C1CCC1 | inactive
97 | CN1C(=O)c2ccccc2Sc2ccc(NC(=O)Cc3ccc(Cl)cc3)cc21 | 16.4 µM (active)
98 | CC(NCc1nc2ccccc2n1C)C12CC3CC(CC(C3)C1)C2 (centres undefined) | 23.1 µM (active)
99 | O=C(Nc1ccc([N+](=O)[O-])cc1)c1cnn2c1NC(=C1CC1)C=C2C(F)F | inactive
100 | Nc1ccc2nc3c(=O)[nH]c(=S)[nH]c3nc2c1 | inactive
101 | Cc1ccc(NC(=S)NCCN2CCOCC2)cc1 | inactive
102 | O=C(c1cccc(C(=O)N2CCc3ccccc32)n1)N1CCc2ccccc21 | inactive
103 | CC(C)Cc1ccc(C(C)C(=N)N)cc1 (centres undefined) | 6.51 µM (active)
104 | COc1ncc2nc(-c3ccc(Cl)cc3)c(=O)n(-c3ccccc3)c2n1 | inactive
105 | Cc1nc(N=C(N)N)nc2c(C)cccc12 | 20.6 µM (active)
106 | CCCOc1ccc(Cc2c(O)nc(SC)[nH]c2=O)cc1C | inactive
107 | CC1CC(c2ccccc2)n2nc(NC(=O)c3cccs3)nc2N1 (centres undefined) | inactive
108 | Cc1ccc(S(=O)(=O)N(C)C)cc1NC(=O)COC(=O)c1c(C)noc1C | inactive
109 | Cn1cc(S(=O)(=O)NC(c2ccccc2)c2ccccc2)c(=O)n(C)c1=O | inactive
